Screening data: PubChem BioAssay, National Center for Advancing Translational Sciences (NCATS)
A selection: hits, their analogues and other compounds. The true share with any hit is near 8.6%.
MARV entry inh – blocks Marburg virus binding or cell entry; Marburg virus pseudotype entry/binding inhibition, cell-based; 6.5% of 18,000 active; Potency, µM (series often up to 49.2 µM), inactives show at the highest dose activity change, negative = inhibition, most hits filed as inhibitors
Lassa entry – inhibitors of Lassa virus binding or entry into cells; Lassa virus pseudotyped entry inhibition, cell-based qHTS; Potency, µM (series often up to 49.2 µM), for the others: top-dose activity change, negative = inhibition, actives largely listed as inhibitors; 4.1% of 18,000 active; AID 720533
Numbers without * were called inactive; ! = a repeat was not active; [ ] = dose if it differs, or a comment. Calls come from the whole dose curve; tested in HEK293 cells. % is set by controls: 0 for no effect and ±100 for the full control effect; potency is the fitted concentration of half-maximal effect.

`CS(=O)(=O)Nc1cccc(-c2ccc3c(NC(=O)C4CC4)n[nH]c3c2)c1` gave MARV entry inh 3.53µM*.
COc1ccc(CNc2nc(NCc3ccc(OC)cc3)c3ncn(C4CCCCC4)c3n2)cc1 was read as MARV entry inh 3.55µM* and Lassa entry inconclusive.
C[C@H]1CC[C@H]2C(=O)N(Cc3ccccc3)C[C@H](O)CN2[C@H]1c1cccc(Br)c1 was read as MARV entry inh -5.3%[8.59 µM].
Screening NCCNS(=O)(=O)c1ccc(Cl)c2ccncc12 returned MARV entry inh -4.7% and Lassa entry 18.8%.
O=C(Nc1cc(C(F)(F)F)cc(C(F)(F)F)c1)c1cc(Cl)ccc1O was read as MARV entry inh 1µM* and Lassa entry 1.12µM*.
COc1ccc(CCN(C)Cc2cc(-c3cncnc3)ccc2O)cc1OC was read as MARV entry inh -13.5% and Lassa entry -9.9%.
CCCCN(CC)CCOc1cccc2ccccc12 was read as MARV entry inh 10µM* and Lassa entry inconclusive.
`Cc1ccc(NC(=O)c2ccnc(N3CCCC3)c2)cc1-c1ccc(C(=O)NCC2CC2)cc1` gave MARV entry inh 44.9%.
`CCCCCCN1C[C@@H](O)[C@H](n2cc(-c3ccc(F)cc3)nn2)C[C@H]1c1ccc(C)cc1` gave MARV entry inh inconclusive and Lassa entry -27.4%.
`COc1cccc([C@H]2Oc3ccc(OC)cc3C(=NO[C@@H](C)c3cn([C@H](CO)Cc4ccccc4)nn3)[C@H]2O)c1` gave MARV entry inh 5.1%[8.59 µM] and Lassa entry 11.4%[8.59 µM].
`CCCCCCCCCCCCCC[N+](C)(C)Cc1ccccc1` gave MARV entry inh inconclusive and Lassa entry 28.2µM*.
Screening Cc1cccc(CN2CCN(C(c3ccccc3)c3ccc(Cl)cc3)CC2)c1 (stereo unspecified) returned MARV entry inh 7.08µM* and Lassa entry inconclusive.
For O=C(CCCN1CCC(O)(c2ccc(Br)cc2)CC1)c1ccc(F)cc1 the results were MARV entry inh inconclusive and Lassa entry -15.9%[17.8 µM].
CC1(C)CC(=O)C2=C(C1)O[C@@]1(CCCCN3C(=O)c4ccccc4C3=O)Cc3cc(C#N)ccc3[C@H]2O1 was read as MARV entry inh inconclusive and Lassa entry -5.3%[8.59 µM].
`c1ccc2nc3ccccc3cc2c1` gave MARV entry inh inconclusive and Lassa entry -27.4%.
For C=C1C(O)C2OC3(CCC(/C=C/C(C)C4CC(C)=CC5(OC(CC(C)(O)C(=O)O)CCC5O)O4)O3)CCC2OC1C(O)CC(C)C1OC2(CCCCO2)CCC1C (stereo unspecified) the results were MARV entry inh 0.146µM* and Lassa entry inconclusive.
Cc1cc2c(c(=O)n1-c1ccccc1)[C@H]1O[C@](c3ccsc3)(Cc3cc(C#N)ccc31)O2 was read as MARV entry inh -12.1%[8.59 µM] and Lassa entry 3.9%[8.59 µM].
Screening CC(=O)OC[C@H]1O[C@H](CC=NOCC[C@@H]2C=C[C@@H](OC(C)=O)[C@@H](COC(C)=O)O2)C=C[C@@H]1OC(C)=O returned MARV entry inh 10.3%[8.59 µM] and Lassa entry -0.8%[8.59 µM].
For CCOC(=O)c1c(C)n(C)c2ccc(O)cc12 the results were MARV entry inh 5.7% and Lassa entry -4.0%.
For CC1=CC[C@@H](C)O[C@@]2(C1)C(=O)N(Cc1ccc(F)cc1)c1ccccc12 the results were MARV entry inh 40.6%[8.59 µM] and Lassa entry -9.1%[8.59 µM].
`CNCCCC1c2ccccc2C=Cc2ccccc21` gave MARV entry inh 7.08µM* and Lassa entry inconclusive.
For CN(C)[C@H](Cc1ccccc1)c1ccccc1 the results were MARV entry inh 2.0% and Lassa entry -1.0%.
CN1CCN(C2=Nc3ccccc3Oc3ccc(Cl)cc32)CC1 was read as MARV entry inh inconclusive and Lassa entry -6.3%[17.8 µM].
`COc1cc(/C=C/C(=O)N2CCCCC2=O)cc(OC)c1OC` gave MARV entry inh 12.6µM* and Lassa entry 11.2µM*.
For CCS(=O)(=O)c1ccc(OC)c(Nc2ncc(-c3cccc(C(C)=O)c3)o2)c1 the results were MARV entry inh -27.2% and Lassa entry -30.9%.
CN1CCN(C2=Nc3cc(F)ccc3Cc3ccccc32)CC1 was read as MARV entry inh inconclusive and Lassa entry -9.7%.
`O=C(CCCN1CCC(n2c(=O)[nH]c3ccccc32)CC1)c1ccc(F)cc1` gave MARV entry inh 8.5%[17.8 µM] and Lassa entry -18.5%[17.8 µM].
CC1(C)OC2CC(=O)OCC23C1CC(=O)C1(C)C3CC[C@@]2(C)[C@H](c3ccoc3)OC(=O)C3OC312 (stereo partly specified) was read as MARV entry inh 1.8% and Lassa entry -11.9%.
`FC(F)(F)c1cccc(N2CCNCC2)c1` gave MARV entry inh 28.2µM* and Lassa entry 28.2µM*.
For C#CCCOC(=O)N1C2=NC3=C(C(=O)N(Cc4ccc5c(c4)OCO5)C3=O)C3N(C)c4ccccc4[C@]23C[C@H]1CO (stereo partly specified) the results were MARV entry inh -22.9%[8.59 µM].
Screening CCN1C(=NCC(C)C)NC(c2cccc(F)c2)C(C(=O)OC)=C1C (stereo unspecified) returned MARV entry inh -5.2%[8.59 µM] and Lassa entry 10.1%[8.59 µM].
Screening CCCCCC(=O)O[C@@]1(C(C)=O)CCC2C3CCC4=CC(=O)CC[C@@]4(C)C3CC[C@]21C (stereo partly specified) returned MARV entry inh 10µM* and Lassa entry 22.4µM*.
CC(=O)O[C@H]1C[C@@H]2CC[C@@H]3[C@H](CC[C@@]4(C)[C@H]3C[C@H]([N+]3(C)CCCCC3)[C@@H]4OC(C)=O)[C@@]2(C)C[C@@H]1N1CCCCC1 was read as MARV entry inh 26.2% and Lassa entry 2.1%.
`CNCCCCOc1ccccc1Cc1ccccc1` gave MARV entry inh 7.08µM* and Lassa entry inconclusive.
Screening CCCCCCC[n+]1ccc(-c2cc[n+](CCCCCCC)cc2)cc1 returned MARV entry inh -1.5% and Lassa entry -20.4%.
For COC1C(O)C(OC2CC[C@]3(C=O)C4C(OC(C)=O)C[C@@]5(C)C(C6=CC(=O)OC6)CC[C@]5(O)C4CC[C@]3(O)C2)OC(C)C1OC(C)=O (stereo partly specified) the results were MARV entry inh -13.3% and Lassa entry 0.4%.
CNCCCCc1cnc(C)c2[nH]c3ccccc3c12 was read as MARV entry inh 11.2µM* and Lassa entry inconclusive.
COC[C@@H]1CCCN1[C@@H]1C[S+](=O)([O-])N[C@@H]1COCc1ccccc1 was read as MARV entry inh 25.4% and Lassa entry -6.8%.
Screening COc1ccc(-c2nc(-c3ccccc3)oc2NC2CCCCC2)cc1 returned MARV entry inh 31.5%[8.59 µM] and Lassa entry 11.8%[8.59 µM].
